FEN1 inh: inhibitors of human flap endonuclease 1; Recombinant FEN1 flap cleavage, fluorescence, 15 min; actives 0.35% (n = 390,000); Potency, µM (doses to about 114 µM), most hits filed as inhibitors; AID 588795; P39748; further: nearly all actives have a fitted effect of over 65% in size
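In this screen, 50 nM flap DNA substrate was added to 10 nM FEN1 pretreated with compound for 15 min at room temperature; cleavage was followed with reads at 0 and 15 min, and Hill fitting gave concentration–response parameters.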
WRN helicase inh: WRN helicase (human) inhibition | AID 651768 | Q14191 | Potency, µM (top dose mostly 114 µM), actives largely listed as inhibitors | WRN helicase unwinding, fluorescent forked duplex, kinetic | actives 0.46% (n = 360,000); further: nearly all actives have a fitted effect of over 55% in size
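WRN at 20 nM final was preincubated with compound for 15 min at room temperature; reaction started with 100 nM forked duplex oligonucleotide carrying fluorophore and quencher plus 2 mM ATP (final). Unwinding followed kinetically by red fluorescence (ex 525/em 598 nm).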
Pol iota inh: inhibitors of human DNA polymerase iota; Q9UNA4; Pol iota fluorescent replication assay, 10 min; Potency, µM (titrated, usually from 115 µM), usual class: inhibitors; actives 1% (n = 390,000)
Target sequence (Q9UNA4 whole entry, looked up): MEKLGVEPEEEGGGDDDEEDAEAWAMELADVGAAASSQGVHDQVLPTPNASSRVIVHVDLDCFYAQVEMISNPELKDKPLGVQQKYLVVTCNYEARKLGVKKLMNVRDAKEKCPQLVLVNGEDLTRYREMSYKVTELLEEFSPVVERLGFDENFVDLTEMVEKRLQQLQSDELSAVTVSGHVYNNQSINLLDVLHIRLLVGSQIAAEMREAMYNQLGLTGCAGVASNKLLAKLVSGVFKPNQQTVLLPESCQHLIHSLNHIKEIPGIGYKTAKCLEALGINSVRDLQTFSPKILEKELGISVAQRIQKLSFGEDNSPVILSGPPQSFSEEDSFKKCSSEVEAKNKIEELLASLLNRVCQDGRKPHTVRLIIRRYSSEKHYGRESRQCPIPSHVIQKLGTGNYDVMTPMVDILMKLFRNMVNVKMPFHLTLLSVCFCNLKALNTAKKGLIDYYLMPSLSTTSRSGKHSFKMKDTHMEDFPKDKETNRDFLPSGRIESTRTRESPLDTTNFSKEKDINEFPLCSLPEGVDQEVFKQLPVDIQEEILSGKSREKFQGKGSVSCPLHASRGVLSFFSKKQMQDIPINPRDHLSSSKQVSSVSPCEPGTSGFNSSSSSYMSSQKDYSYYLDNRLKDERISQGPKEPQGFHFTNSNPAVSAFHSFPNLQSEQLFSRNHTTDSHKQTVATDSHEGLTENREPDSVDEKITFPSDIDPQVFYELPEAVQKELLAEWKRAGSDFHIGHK
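Fluorescent replication assay read twice, at 0 min and 10 min after adding 50 nM (final) substrate. Enzyme (10 nM) and compounds were first incubated 15 min at room temperature; enzyme-free buffer wells were negative controls.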
POLK inh: inhibitors of human DNA polymerase kappa | Potency, µM (titrated, usually from 107 µM), actives largely listed as inhibitors | AID 588579 | purified Pol kappa, fluorescent DNA synthesis assay, 10 min | Q9UBT6 | actives 0.53% (n = 400,000)
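Here, compound and 10 nM enzyme are combined for 15 min at room temperature; adding 50 nM substrate (final) starts DNA synthesis, tracked by fluorescence at 0 and 10 min against buffer-only wells.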
Pol beta inh: blocks human DNA polymerase beta activity. Pol beta primer extension/strand displacement, fluorescence kinetic. actives 1.3% (n = 340,000). Potency, µM (highest dose often 114 µM), hits mostly inhibitors. P06746
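10 nM enzyme + cpd, 15 min RT; start with substrate 50 nM final; read 0 min and after 10 min RT. Corrected, normalized data; 4-parameter Hill curve fit.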
POLH inh: blocks human DNA polymerase eta activity; recombinant Pol eta, fluorescent DNA replication assay; actives 1.2% (n = 390,000); Potency, µM (top dose mostly 114 µM), actives largely listed as inhibitors
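Pol eta (10 nM) was preincubated with compounds for 15 min at room temperature, after which fluorescent replication substrate (50 nM final) was added to start the reaction. Fluorescence was read kinetically at 0 and 10 min.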
TbPGK inh: validation of Trypanosoma brucei phosphoglycerate kinase inhibitors; shares compounds with POLK inh; TbPGK coupled GAPDH assay, Kinase-Glo luminescence; Potency, µM (highest dose often 57.5 µM), usual class: inhibitors; actives 79% (n = 500); AID 686980; further: nearly all actives have a fitted effect of over 65% in size
Pol iota confirm: Inhibitors of human DNA polymerase iota, confirmation | shares compounds with POLK inh | Pol iota primer extension, TAMRA/BHQ fluorescence | Potency, µM, usual class: inhibitors | actives 77% (n = 1,500) | AID 720496
Numbers stand for hits; [ ] = another dose, or the depositor's remark. Hits are enriched below; roughly 2.4% of the tested compounds scored in any of these assays. The call rests on the fitted dose curve; in most records, active means well fitted curve in the direction sought with a large enough effect; inconclusive means small, poorly fitted or top-dose-only effect, or another doubt; inactive means no such curve, though single readings can be large; an effect the other way counts as inactive or inconclusive.

Screening CO[C@H]1OC2O[C@@]3(C)CC[C@H]4[C@H](C)CC[C@@H]([C@H]1C)[C@@]24OO3 (some centres not stated) returned POLK inh inactive.
NC(=O)c1ccccc1NC(=O)C1CCCN(c2ncnc3onc(-c4ccc(F)cc4)c23)C1 (configuration not stated) was read as FEN1 inh inactive, Pol iota inh inactive, POLK inh inactive, Pol beta inh inactive and POLH inh inactive.
`N/C(=N\OC(=O)c1cccs1)c1ccccc1` gave FEN1 inh inactive, WRN helicase inh inactive, Pol iota inh inactive, POLK inh inactive, Pol beta inh inactive, POLH inh inactive and TbPGK inh 16µM.
Screening Cc1ccc(NC(=O)CS(=O)CC(=O)Nc2ccc(N3CCOCC3)cc2)cc1Cl (configuration not stated) returned FEN1 inh inconclusive, WRN helicase inh inactive, Pol iota inh 17.8µM, POLK inh inconclusive, Pol beta inh 25.1µM, POLH inh inconclusive and Pol iota confirm inconclusive.
For Cc1c2ccccc2cc[n+]1CCCS(=O)(=O)[O-] the results were FEN1 inh inactive, WRN helicase inh inactive, Pol iota inh inactive, POLK inh inactive, Pol beta inh inactive and POLH inh inactive.
`Cc1nn(-c2nc3ccccc3[nH]2)c(=O)c2ccccc12` gave FEN1 inh inactive, WRN helicase inh inactive, Pol iota inh inactive, POLK inh inactive, Pol beta inh inactive, POLH inh inactive and TbPGK inh 2.9µM.
`O=C1Nc2cc3c(cc2C1=O)sc1ccccc13` gave FEN1 inh inconclusive, WRN helicase inh 45µM, Pol iota inh 32µM, POLK inh inconclusive, Pol beta inh 40µM, POLH inh 45µM and Pol iota confirm inconclusive.
For O=C1c2cccnc2-c2ncccc21 the results were FEN1 inh inactive, WRN helicase inh inactive, Pol iota inh inactive, POLK inh inactive, Pol beta inh inactive and POLH inh inactive.
C/C=C\C=C/C(=O)Nc1cccc(C2=NOC3(C2)C[C@H](C(N)=O)N(C(=O)c2ccc(OC)cc2)C3)c1 (some centres not stated) was read as FEN1 inh inactive, WRN helicase inh inactive[11.6 µM], Pol iota inh 25µM, POLK inh inconclusive, Pol beta inh inactive, POLH inh 20µM and Pol iota confirm inconclusive.
Screening O=C1CC(=O)N(Cc2ccco2)C(=S)N1 returned FEN1 inh 35µM, WRN helicase inh 10µM, Pol iota inh inconclusive, POLK inh 3.2µM, Pol beta inh 7.9µM, POLH inh 3.2µM and TbPGK inh inactive.
For Clc1cccc[n+]1CCc1ccccc1 the results were FEN1 inh inactive, Pol iota inh inactive and POLK inh inactive.
`Cc1cc(-c2n[nH]c(=S)n2/N=C/c2ccc(Br)s2)n[nH]1` gave FEN1 inh inactive, WRN helicase inh inactive, Pol iota inh inconclusive, POLK inh inactive, Pol beta inh inactive and POLH inh inactive.
For O=C(Nc1nc2ccccc2[nH]1)c1ccccc1F the results were FEN1 inh inactive, WRN helicase inh inactive, Pol iota inh inactive, POLK inh inactive, Pol beta inh inactive, POLH inh inactive and TbPGK inh 8.2µM.
For C=CCn1c(=O)[nH]c2cc(C(=O)N3CCN(c4ccc(C(C)=O)cc4)CC3)ccc2c1=O the results were FEN1 inh inactive, WRN helicase inh inconclusive, Pol iota inh inconclusive, POLK inh inconclusive, Pol beta inh 35µM, POLH inh inconclusive and Pol iota confirm 47.
`CCCCNS(=O)(=O)c1ccc2nc(-c3cccnc3)cc(C(=O)NCCCOC)c2c1` gave FEN1 inh inactive, WRN helicase inh inactive, Pol iota inh inactive, POLK inh inactive, Pol beta inh inactive and POLH inh inactive.
Screening COc1ccc(CCN(C)CCCOc2ccc(S(=O)(=O)c3[nH]c4ccccc4c3C(C)C)cc2)cc1OC returned POLK inh inactive[19.4 µM].
`COc1ccc(NC(=O)Cn2nc(-c3ccncc3)ccc2=O)cc1Cl` gave FEN1 inh inactive, Pol iota inh inactive, POLK inh inactive, Pol beta inh inactive and POLH inh inactive.
For CCN(CC)c1ccc(/C=C/c2nccc3ccccc23)cc1 the results were FEN1 inh inconclusive, Pol iota inh inactive and POLK inh inactive.
Cc1[nH]cnc1C(=O)N/N=C/c1c(Cl)cccc1Cl was read as FEN1 inh inactive, WRN helicase inh inactive, Pol iota inh inactive, POLK inh inactive, Pol beta inh inactive, POLH inh inactive and TbPGK inh 12µM.
For Cc1ccc2oc(-c3ccccc3)cc(=O)c2c1 the results were POLK inh inactive[19.4 µM].
`O=C(COC(=O)c1ccccc1[N+](=O)[O-])c1ccc2c(c1)OCO2` gave FEN1 inh inactive, WRN helicase inh inactive, Pol iota inh inactive, POLK inh inactive, POLH inh inconclusive and TbPGK inh 9.2µM.
`CCn1c(C)cc(C(=O)COC(=O)c2ccccc2[N+](=O)[O-])c1C` gave FEN1 inh inactive, WRN helicase inh inactive, Pol iota inh inactive, POLK inh inactive, POLH inh inactive and TbPGK inh 15µM.
For CCOc1ccc2nc(SCC(=O)c3ccc(C)s3)sc2c1 the results were FEN1 inh inactive, WRN helicase inh inactive, Pol iota inh inactive, POLK inh inactive, Pol beta inh inactive and POLH inh inactive.
COc1ccc(C(=O)O/N=C(/C)c2cccs2)cc1 was read as FEN1 inh inactive, WRN helicase inh inactive, Pol iota inh inactive, POLK inh inactive, Pol beta inh inactive, POLH inh inactive and TbPGK inh 5.8µM.
Screening COc1ccc(C(=O)O/N=C(\N)c2ccccc2)cc1 returned FEN1 inh inactive, WRN helicase inh inactive, Pol iota inh inactive, POLK inh inactive, Pol beta inh inactive, POLH inh inactive and TbPGK inh 8.2µM.
For O=C(CC1(O)C(=O)N(CCc2ccccc2)c2ccccc21)c1ccco1 (configuration not stated) the results were FEN1 inh inactive, WRN helicase inh inactive, Pol iota inh inactive, POLK inh inactive, Pol beta inh inactive and POLH inh inconclusive.
